Measurements: the supplement of paper PMC3545927
This is one part of the list. The true hit rate is not given.

B1: HC73 (peptide)
chain: CATTPCEGSWAGNASASA
B2: HC633 (peptide)
chain: CATGTYVYNHAGNASASA
B3: FS-1771 (peptide)
chain: CARRARDMSSAGNASASA
B4: HC668 (peptide)
chain: CAADGMVSKGAGNASASA
B5: FS-1517 (peptide)
chain: CADPMLEKRSAGNASASA
B6: FS-98 (peptide)
chain: CATLDREKRSAGNASASA
B7: FS-178 (peptide)
chain: CAMLSPEKRSAGNASASA
B8: FS-1323 (peptide)
chain: CAFIGREKRSAGNASASA
B9: FS-1494 (peptide)
chain: CATLDRSKRNAGNASASA
B10: FS-2225 (peptide)
chain: CARQDRSKGTAGNASASA
B11: FS-1115 (peptide)
chain: CADQEREKRSAGNASASA
B12: FS-1129 (peptide)
chain: CAGSQWEKRSAGNASASA
B13: HC321 (peptide)
chain: CADMMMNWSPAGNASASA
B14: HC1119 (peptide)
chain: CANRLIAFASAGNASASA
B15: HC577 (peptide)
chain: CAPYYKRYISAGNASASA
B16: HC2400 (peptide)
chain: CAEVPCHRCSAGNASASA
B17: FS-1582 (peptide)
chain: CAACIRKRRLAGNASASA
B18: FS-1134 (peptide)
chain: CAKRAAVRRLAGNASASA
B19: FS-1307 (peptide)
chain: CAARHRPRRLAGNASASA
B20: FS-697 (peptide)
chain: CANLSRNRRLAGNASASA
B21: FS-423 (peptide)
chain: CAGDIRVRRLAGNASASA
B22: FS-412 (peptide)
chain: CAEGHRPRRPAGNASASA
B23: HC1252 (peptide)
chain: CAAEAAGRRLAGNASASA
B24: HC548 (peptide)
chain: CAAWYLKGKWAGNASASA
B25: HC1418 (peptide)
chain: CAHSAKSKFGAGNASASA
B26: HC2094 (peptide)
chain: CAVVCCSMSKAGNASASA
B27: HC702 (peptide)
chain: CAHGAGTRTIAGNASASA
B28: FS-749 (peptide)
chain: CAALSRPRRLAGNASASA
B29: HC2410 (peptide)
chain: CAEVPCHRPVAGNASASA
B30: FS-1133 (peptide)
chain: CAKPQRPRRPAGNASASA
B31: FS-1395 (peptide)
chain: CARESRPRRQAGNASASA
B32: FS-1163 (peptide)
chain: CARSSRPRRSAGNASASA
B33: FS-146 (peptide)
chain: CASSGRSFRSAGNASASA
B34: FS-507 (peptide)
chain: CASSGRPRRSAGNASASA
B35: FS-3096 (peptide)
chain: CARSSRSGSSAGNASASA
B36: FS-887 (peptide)
chain: CAVDSRPRRSAGNASASA
B37: HC385 (peptide)
chain: CASSGCPERLAGNASASA
B38: HC828 (peptide)
chain: CAQAETAGARAGNASASA
B39: HC655 (peptide)
chain: CADTAACGDIAGNASASA
B40: HC394 (peptide)
chain: CAQGWGPISYAGNASASA
B41: HC1345 (peptide)
chain: CASEPAPSGCAGNASASA
B42: HC80 (peptide)
chain: CATTPCPGSWAGNASASA
B43: HC1967 (peptide)
chain: CAEFTTPCSGAGNASASA

Molecular target: furin, P09958
Assay: furin cleavage Z-score vs untreated control; higher = more cleavage, active = 3.5 or more, inactive = 1 or less, 8 variable residues between constant flanks
In short: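 Cleavage by purified furin was measured on 8-mer peptides fused to a cDNA oligonucleotide and held on magnetic beads by their N-terminus. Reactions (0.01 ml, 1:10 enzyme:substrate) ran 7.5, 15 or 30 min in 50 mM HEPES pH 7.5 with CaCl2 and NaCl. Released DNA was adapter-tagged by PCR and sequenced, with read counts giving abundance. Log counts versus furin-free reactions were lowess-adjusted and scaled by median absolute deviation to give the cleavage Z-score.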

furin, P09958, sequence (P09958 whole entry): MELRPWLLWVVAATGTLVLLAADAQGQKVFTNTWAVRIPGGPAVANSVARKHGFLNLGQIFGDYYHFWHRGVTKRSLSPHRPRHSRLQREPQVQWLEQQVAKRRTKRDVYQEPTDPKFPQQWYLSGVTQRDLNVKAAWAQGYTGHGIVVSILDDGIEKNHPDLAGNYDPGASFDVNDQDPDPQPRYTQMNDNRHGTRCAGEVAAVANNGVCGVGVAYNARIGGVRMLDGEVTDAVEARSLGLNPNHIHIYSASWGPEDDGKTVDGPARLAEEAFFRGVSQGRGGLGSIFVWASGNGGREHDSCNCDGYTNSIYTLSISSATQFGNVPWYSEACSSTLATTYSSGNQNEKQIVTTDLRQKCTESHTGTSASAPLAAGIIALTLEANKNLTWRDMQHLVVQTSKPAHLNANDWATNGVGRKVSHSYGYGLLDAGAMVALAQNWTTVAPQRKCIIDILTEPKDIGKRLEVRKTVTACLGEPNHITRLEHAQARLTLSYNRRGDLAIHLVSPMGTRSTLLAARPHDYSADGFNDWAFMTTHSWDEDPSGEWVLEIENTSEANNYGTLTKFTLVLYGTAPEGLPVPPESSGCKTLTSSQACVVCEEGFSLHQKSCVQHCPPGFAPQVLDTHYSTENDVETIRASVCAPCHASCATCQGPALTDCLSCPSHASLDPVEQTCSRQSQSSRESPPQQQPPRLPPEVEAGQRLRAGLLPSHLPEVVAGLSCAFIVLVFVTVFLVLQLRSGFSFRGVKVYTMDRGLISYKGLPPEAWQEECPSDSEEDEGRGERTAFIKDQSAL

Sequence | furin cleavage Z-score (7.5 min) | furin cleavage Z-score (15 min) | furin cleavage Z-score (30 min)
B1 | 0.057 (inactive) | 0.658 (inactive) | 0.0884 (inactive)
B2 | -0.127 (inactive) | -1.41 (inactive) | -0.282 (inactive)
B3 | 2.38 | 4.53 (active) | 4.22 (active)
B4 | 0.272 (inactive) | 0.596 (inactive) | -0.245 (inactive)
B5 | -0.771 (inactive) | -0.469 (inactive) | 0.309 (inactive)
B6 | 9.65 (active) | 10.6 (active) | 9.73 (active)
B7 | 0.073 (inactive) | -0.325 (inactive) | 0.835 (inactive)
B8 | 12 (active) | 10.8 (active) | 9.06 (active)
B9 | 10.9 (active) | 11.2 (active) | 9.22 (active)
B10 | 0.0348 (inactive) | -0.0846 (inactive) | -0.182 (inactive)
B11 | 2.32 | 3.5 (active) | 5.3 (active)
B12 | 1.1 | -0.464 (inactive) | -0.295 (inactive)
B13 | -1.68 (inactive) | -0.337 (inactive) | -0.211 (inactive)
B14 | 0.982 (inactive) | 0.0869 (inactive) | 0.661 (inactive)
B15 | -0.596 (inactive) | 1.03 | 0.43 (inactive)
B16 | -0.164 (inactive) | 1.15 | 0.38 (inactive)
B17 | 8.2 (active) | 8.28 (active) | 8.96 (active)
B18 | -0.242 (inactive) | -0.206 (inactive) | 1.42
B19 | 8.25 (active) | 10.2 (active) | 9.03 (active)
B20 | 2.54 | 6.24 (active) | 6.91 (active)
B21 | 3.94 (active) | 5.14 (active) | 6.57 (active)
B22 | -0.592 (inactive) | -1.65 (inactive) | -2.58 (inactive)

Sequence | furin cleavage Z-score (7.5 min) | furin cleavage Z-score (15 min) | furin cleavage Z-score (30 min)
B23 | -0.023 (inactive) | -0.0869 (inactive) | -1.21 (inactive)
B24 | -0.848 (inactive) | -0.178 (inactive) | -0.813 (inactive)
B25 | -0.464 (inactive) | -0.415 (inactive) | -0.702 (inactive)
B26 | -0.242 (inactive) | -0.54 (inactive) | -1.3 (inactive)
B27 | 1.09 | 1.35 | -2.29 (inactive)
B28 | 2.43 | 5.44 (active) | 2.14
B29 | 0.723 (inactive) | -0.406 (inactive) | -0.356 (inactive)
B30 | -0.333 (inactive) | 0.223 (inactive) | 1.52
B31 | 8.96 (active) | 9.39 (active) | 6.91 (active)
B32 | 10.4 (active) | 11 (active) | 6.76 (active)
B33 | 0.572 (inactive) | 0.748 (inactive) | 1.78
B34 | 10.4 (active) | 9.27 (active) | 7.66 (active)
B35 | -0.25 (inactive) | -0.36 (inactive) | -1.33 (inactive)
B36 | 9.24 (active) | 9.17 (active) | 9.61 (active)
B37 | -0.122 (inactive) | -0.598 (inactive) | 0.353 (inactive)
B38 | -0.329 (inactive) | 0.716 (inactive) | -1.08 (inactive)
B39 | 0.349 (inactive) | -0.867 (inactive) | 1
B40 | 1.47 | 0.693 (inactive) | 0.999 (inactive)
B41 | -2.17 (inactive) | 0.166 (inactive) | -1.95 (inactive)
B42 | 0.174 (inactive) | -1.3 (inactive) | -1.39 (inactive)
B43 | -0.433 (inactive) | -0.681 (inactive) | -0.377 (inactive)
